Molecules are shown by their SMILES.

The source of these data is the supplement of paper PMC13380429.

The assay relates to Vero E6 infected with SARS-CoV-2. The assay can be described thus: morphology score (similarity to uninfected cells); higher = more like uninfected cells. The following applies: 24 h.
In turn, `CCCc1cc(C)[nH]c(=O)c1CNC(=O)c1cc(-c2ccc(N3CCN(C(C)C)CC3)nc2)cc2c1cnn2C(C)C` (10 µM) displayed a morphology score of 0.0705.

The compound `CC[C@@H](C)CNCC(=O)N1CCc2sccc2[C@@H]1COc1cccc(C)c1` (10 µM) returned a morphology score of 0.447. The result for `CC(C)(O)CS(=O)(=O)Nc1ccc2c(c1)CCN(C(=O)COc1cccnc1)C2` [Nampt-IN-1] (10 µM) reads -0.0571. Compound `CCCOc1ccc2[nH]cc(C3=CCNCC3)c2n1` (10 µM) had a morphology score of 0.24. The compound `Nc1ncnc2c1C(=O)N(c1ccc([C@H]3CC[C@H](CC(=O)O)CC3)cc1)CCO2` (10 µM) showed a morphology score of 0.118. In turn, `COC(=O)N[C@H](C(=O)N1CCC[C@H]1C(=O)Nc1ccc([C@@H]2CC[C@@H](c3ccc(NC(=O)[C@@H]4CCCN4C(=O)[C@@H](NC(=O)OC)C(C)C)cc3)N2c2ccc(C(C)(C)C)cc2)cc1)C(C)C` [ombitasvir] (10 µM) came in with a morphology score of 0.125. In turn, `CCCCCCCCCC(=O)O[C@H]1CC[C@H]2[C@@H]3CCC4=CC(=O)CC[C@@H]4[C@H]3CC[C@]12C` [Nandrolone decanoate] (10 µM) gave a morphology score of -0.019. Next, `NC(=O)CN1CCCC1=O` [piracetam] (10 µM): -0.0282; `NC1CCN(c2nc3c(cc2F)c(=O)c(C(=O)O)cn3-c2ccc(F)cc2F)C1` (stereo not given) [tosufloxacin] (10 µM): -0.115. The result for `C=C1C(=O)O[C@@H]2/C=C(\C)CC/C=C(\C)CC[C@@H]12` [costunolide] (10 µM) reads 0.222; that for `CCNC(C)CN1CCc2c(c(=O)oc3ccccc23)C1` (stereo not given) (10 µM), 0.209; that for `N#Cc1cccc(-c2c[nH]c3ncnc(N4CCOCC4)c23)c1` (10 µM), 0.304. The result for `CCC(=O)N1CCOc2c(cc(-c3ccc(OC)c(OC)c3)cc2OC[C@H]2CCCN(C)C2)C1` (0.833333 µM) reads -0.0814. `CN(C(=O)/C=C/c1ccoc1)[C@@H]1CC[C@@]2(O)[C@H]3Cc4ccc(O)c5c4[C@@]2(CCN3CC2CC2)[C@H]1O5` [nalfurafine] (10 µM) came in with a morphology score of -0.0681. As for `CC(=O)O[C@H]1CC[C@@]2(C)C(=CC[C@@H]3[C@@H]2CC[C@]2(C)C(=O)CC[C@@H]32)C1` [prasterone-acetate] (10 µM), the morphology score is -0.259. The result for `CCC[C@H](N[C@H]1CCc2cc(F)cc(F)c2C1)C(=O)Nc1cn(C(C)(C)CNCC(C)(C)C)cn1` (10 µM) reads 0.0166; that for `O=S(=O)(N[C@H]1CC[C@@](c2cc(F)ccc2F)(S(=O)(=O)c2ccc(Cl)cc2)CC1)C(F)(F)F` (10 µM), 0.0636; that for `Cc1ccc2nc(N)[nH]c(=O)c2c1Sc1ccncc1` [nolatrexed] (10 µM), -0.166. As to `Cn1c(CNc2ccc(C(=N)N)cc2)nc2cc(C(=O)N(CCC(=O)O)c3ccccn3)ccc21` [dabigatran] (10 µM), the morphology score is 0.269.

On to `O=C(Nc1cnc(Cl)nc1)c1ccc(F)c(F)c1` (10 µM), for which the morphology score was determined as 0.0439.

For `CNCC[C@@H](Oc1ccccc1C)c1ccccc1` [atomoxetine] (10 µM), the morphology score stood at 0.0668. The result for `CSc1ccc(OCc2ncc([N+](=O)[O-])n2C)cc1` [fexinidazole] (10 µM) reads -0.0351; that for `CCS(=O)(=O)N(C)[C@@H]1c2cc(C#N)ccc2OC(C)(C)[C@H]1O.CCS(=O)(=O)N(C)[C@H]1c2cc(C#N)ccc2OC(C)(C)[C@@H]1O` (racemic) [chromanol-(+/-)] (10 µM), 0.241. Next, `O=c1cc(-c2ccccc2)oc2cc(O)c(O)c(O)c12` [baicalein] (10 µM): 0.196; `CSc1ccc(C(=O)/C=C/c2cc(C)c(OC(C)(C)C(=O)O)c(C)c2)cc1` [elafibranor] (10 µM): 0.00446; `C=C1CC[C@H](O)C/C1=C/C=C1\CCC[C@]2(C)[C@@H]([C@H](C)CCCC(C)C)CC[C@@H]12` [cholecalciferol] (10 µM): -0.0066. The result for `Cc1ccc(S(=O)(=O)Nc2ccc3c(c2)c(C(=O)C(F)(F)F)cn3CC(=O)N[C@@H](CC(C)C)C(=O)O)cc1` (10 µM) reads 0.0604. Take `CCCCc1nc(Cl)c(C(=O)O)n1Cc1ccc(-c2ccccc2-c2nn[nH]n2)cc1` [carboxylosartan] (10 µM): the morphology score was -0.00666. The result for `Cc1cccc(/C=N/Nc2cc(N3CCOCC3)nc(OCCc3ccccn3)n2)c1` (10 µM) reads -0.334; that for `CC(C)CCNC(=O)[C@H](CC(C)C)NC(=O)[C@H]1O[C@@H]1C(=O)O` [loxistatin-acid] (10 µM), 0.296; that for `CC(C)c1nc(CN(C)C(=O)N[C@H](C(=O)N[C@@H](Cc2ccccc2)C[C@H](O)[C@H](Cc2ccccc2)NC(=O)OCc2cncs2)C(C)C)cs1` [ritonavir] (10 µM), 0.0318. Next, `O=C(CBr)N1CC([N+](=O)[O-])([N+](=O)[O-])C1` (10 µM): 0.0284; `CC(C)Cc1ccc(C(C)C(=O)NO)cc1` (stereo not given) [ibuproxam] (10 µM): 0.234.

Turning to `CCc1cc(C(N)=S)ccn1` [ethionamide] (10 µM), the morphology score is 0.155. Consider `CCCCOc1c(C(=O)c2c(F)cc(C)cc2F)c[nH]c2nncc1-2` (10 µM), for which the morphology score came out at 0.383.

The compound `CN(C)CCOC(=O)C(c1ccccc1)C1(O)CCCC1` (stereo not given) [cyclopentolate] (10 µM) showed a morphology score of 0.178. Next, `OCCN1CCN(CC/C=C2/c3ccccc3Sc3ccc(Cl)cc32)CC1` [zuclopenthixol] (0.833333 µM): 0.0109; `Oc1cccc(-c2c3nc(c(-c4cccc(O)c4)c4ccc([nH]4)c(-c4cccc(O)c4)c4nc(c(-c5cccc(O)c5)c5ccc2[nH]5)CC4)C=C3)c1` [temoporfin] (0.833333 µM): -0.0311; `C=C(C)[C@@H]1CC[C@]2(C(=O)O)CC[C@]3(C)[C@H](CC[C@@H]4[C@@]5(C)CC[C@H](O)C(C)(C)[C@@H]5CC[C@]43C)[C@@H]12` [betulinic-acid] (10 µM): 0.0296.

In the case of `CC(C)C[C@H](NC(=O)[C@H](CCCCN)NC(=O)[C@H](CCCNC(=N)N)NC(=O)[C@H](C)NC(=O)[C@H](CO)NC(=O)[C@H](CCCCN)NC(=O)[C@H](CCCNC(=N)N)NC(=O)[C@H](C)NC(=O)CNC(=O)[C@@H](NC(=O)[C@H](Cc1ccccc1)NC(=O)CNC(=O)CNC(=O)[C@@H](N)Cc1ccccc1)[C@@H](C)O)C(=O)N[C@@H](C)C(=O)N[C@@H](CC(N)=O)C(=O)N[C@@H](CCC(N)=O)C(=O)O` [orphanin-fq] (10 µM), the morphology score is 0.0454.
